The values that follow come from PubChem BioAssay (EPA / NIEHS).

The structures appear in SMILES notation. The source made the active and inactive calls. Rule for the calls: active = hit-call score of the fitted dose curve at least 0.9, where 1 is the maximum; inactive = score below 0.9.

The experiment relates to SRD5A2 (gene 6716). In words: CCTE_Deisenroth_5AR_NBTE_ratio: CCTE's 5alpha-reductase NanoBRET Target Engagement Assay - Ratio, Deisenroth Lab (AID 2284322). As to conditions: actives raise or lower the signal. On the procedure: CCTE_Deisenroth_5AR NBTE (5alpha-reductase NanoBRET Target Engagement Assay) is a cell-based, single-readout assay that uses HEK293T, a human kidney cell line, with measurements taken at 5 hours after chemical dosing in a 384 well plate. This assay includes a primary and secondary screen as well as an autofluorscence screen.CCTE_Deisenroth_5AR NBTE_ratio is one of four assay components calculated from the CCTE_Deisenroth_5AR NBTE assay. It is designed to measure the ratio of target acceptor fluorophore resonance to donor bioluminescent signals.Data from the assay component CCTE_Deisenroth_5AR NBTE_ratio was analyzed into 1 assay endpoint. This assay endpoint, CCTE_Deisenroth_5AR NBTE_ratio, was analyzed with bidirectional fitting relative to DMSO as the negative control and baseline of activity. Using a type of inducible reporter, gain or loss-of-signal activity can be used to understand changes in 5alpha-reductase catalytic function. Furthermore, this assay endpoint can be referred to as a primary readout. To generalize the intended target to other relatable targets, this assay endpoint is annotated to the misc protein intended target family, where the subfamily is 5-alpha reductase.
For transient expression of the SRD5A2-NanoLuc fusion protein, HEK293T cells are reverse transfected with pNLF1-C-SRD5A2 expression vector and incubated for 20 hours to facilitate fusion protein expression. For assay setup, 384-well non-binding surface (NBS) microplates are pre-dispensed with test chemical across an 8-point concentration series (10 nM - 29.9 uM) with two technical replicates per run. Cell suspensions are dispensed into the microplates and incubated with test chemical for a duration of three hours. Following pre-incubation with test chemical, the testosterone tracer is dispensed into each well and incubated an additional two hours. The total incubation period with test chemical is five hours, with testosterone tracer added the final two hours to reach target engagement equilibrium. For the NanoBRET endpoint measurements, a solution of Nano-Glo substrate and extracellular NanoLuc inhibitor solution is added to each test well and immediately scanned on a plate reader configured with multichromatic emission settings for donor luminescence ([…]) and acceptor fluorescence ([…]). DMSO solvent controls are included as baseline control. Plate-matched samples are run with mock tracer conditions or testosterone tracer to discriminate any potential non-specific substrate interference.
With `Oc1ccc(-c2ccccc2)c(Cl)c1`, the result was inactive.

Regarding `O=C(O)CCC(=O)O`, the result was inactive. Turning to `C=C[C@@]1(C)CC(=O)[C@]2(O)[C@@]3(C)[C@@H](O)CCC(C)(C)[C@@H]3[C@H](O)[C@H](OC(C)=O)[C@@]2(C)O1`, the outcome was inactive. As to `CCCCCCCCCCCCCC(=O)OC(C)C`, the outcome was inactive. As for `O=S(=O)(O)c1ccc(N=Nc2c(O)ccc3ccccc23)cc1`, the AC50 was 26.6 µM (active).

Consider `CN(C)c1ccc2nc3ccc(=[N+](C)C)cc-3sc2c1`, for which the AC50 is 2.95 µM (active). In the case of `CCCCCCCCCC[N+](C)(CCCCCCCCCC)CCC[Si](OC)(OC)OC`, the outcome was inactive. Turning to `COc1ccc(-c2coc3cc(O)cc(O)c3c2=O)cc1`, the AC50 was 23.6 µM (active). For the molecule `CC(C)(C)NC(=O)[C@H]1CC[C@H]2[C@@H]3CC[C@H]4NC(=O)C=C[C@]4(C)[C@H]3CC[C@]12C`, the concentration at half-maximal activity (AC50) was 0.00734 µM (active). For the molecule `CCCCCCCCCCCC(=O)N(C)CC(=O)O`, the outcome was inactive. For `CC1=NN(c2ccc(S(=O)(=O)O)cc2)C(=O)C1N=Nc1ccccc1` (centres undefined), the AC50 was 10 µM (active). For `C=CCOC(=O)c1ccc(C(=O)OCC=C)c(C(=O)OCC=C)c1`, the result was inactive.

For `O=C(OCc1ccccc1)c1ccc(O)cc1`, the outcome was inactive. Regarding `CCCCCCCCCCCCc1ccc(O)cc1`, the outcome was inactive.

What is called AC50 is the concentration at which the activity in the assay is half-maximal.
